This is an account of results in PubChem BioAssay (NCI).

A short description of assay [1]: NCI Yeast Anticancer Drug Screen. Data for the rad50 strain (AID 155).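 Further: 0% = growth of vehicle-only cultures of the same strain.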 The note with it: S. cerevisiae rad50 strain growth inhibition, active compounds read high. In short, it runs like this:
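Vehicle-treated cultures provide the reference for the growth inhibition reported for compound-exposed, repair-deficient yeast.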

Assay [2] can be described thus: NCI Yeast Anticancer Drug Screen. Data for the mec2-1 strain (AID 157). As to conditions: S. cerevisiae mec2-1 strain, active compounds read high. In short, it runs like this:
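Vehicle-treated cultures served as reference for growth inhibition of compound-exposed mec2-1 yeast.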

A short description of assay [3]: NCI Yeast Anticancer Drug Screen. Data for the sgs1 mgt1 strain (AID 161).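 Further: 0% = growth of cultures given vehicle only.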 The note with it: S. cerevisiae sgs1 mgt1 strain, active compounds read high. In short, it runs like this:
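Inhibition of yeast growth, normalised to vehicle-treated controls, is reported for a strain bearing genetic alterations in DNA damage repair.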

Assay [4] in a line: NCI Yeast Anticancer Drug Screen. Data for the cln2 rad14 strain (AID 165).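 Further: 0% = growth equal to vehicle treated cultures.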 As to conditions: S. cerevisiae cln2 rad14 strain, active compounds read high. In short, it runs like this: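 Each compound was tested on cln2 rad14 yeast. Inhibition of growth was calculated against vehicle-exposed controls.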
Assay [5] can be described thus: NCI Yeast Anticancer Drug Screen. Data for the bub3 strain (AID 167). As to conditions: S. cerevisiae bub3 mutant strain, active compounds read high. In short, it runs like this: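 Mutant yeast screening strain plus compound; vehicle-treated cultures serve as the 0% inhibition reference.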
Assay [6] can be described thus: NCI Yeast Anticancer Drug Screen. Data for the mlh1 rad18 strain (AID 175). The note with it: S. cerevisiae mlh1 rad18 strain growth inhibition, active compounds read high. In short, it runs like this: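 Vehicle-treated cultures served as the reference for growth inhibition in a yeast strain carrying DNA damage repair alterations exposed to each compound.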
Where [7] appears, read: at 5.0 µM (retest, dose inferred, filed as 0.5).
[8] abbreviates: at 50.0 µM (retest, dose inferred, filed as 5.0).

Each structure is given as a SMILES string. The panel holds about 79,000 compounds, 15% with a hit somewhere; the sample as a whole holds those more often. Unmarked numbers belong to inactive results. Calls of active or inactive are those of the source. No stated cut-off is given here; in the data, active means growth inhibition above about 70%; inactive means the rest.

Consider `O=C1NC(=O)N(c2ccc(Cl)c(Cl)c2)C1=O`, for which the growth inhibition in assay [1] (setting [7]) was -1%; in assay [1] (setting [8]) it was 8%; in assay [1] (at 50.0 µM), 71.2% (active); in assay [2] (setting [7]), 1%; in assay [2] (setting [8]) it was 8%; in assay [2] (at 50.0 µM), 36.5%. Moreover, the growth inhibition in assay [3] (setting [7]) is 0%; in assay [3] (setting [8]), 7%; in assay [3] (at 50.0 µM) it was 41.5%; in assay [4] (setting [7]), -4%; in assay [4] (setting [8]), 5%; in assay [4] (at 50.0 µM), 24.8%. Further, the growth inhibition is -5% in assay [5] (setting [7]); -1% in assay [5] (setting [8]); 44.5% in assay [5] (at 50.0 µM); -4% in assay [6] (setting [7]); 4% in assay [6] (setting [8]); 27.9% in assay [6] (at 50.0 µM).
Take `CC(=O)N=C1N(/C=C2\C(=O)Oc3ccccc3C2=O)C(=O)/C(=C/c2ccco2)N1C`: the growth inhibition in assay [1] (setting [7]) was -12%; in assay [1] (setting [8]) it was 84% (active); in assay [1] (at 50.0 µM), 97.6% (active); in assay [2] (setting [7]), 3%; in assay [2] (setting [8]) it was 74% (active); in assay [2] (at 50.0 µM), 97.1% (active). Besides, the growth inhibition in assay [3] (setting [7]) was -6%; in assay [3] (setting [8]), 65%; in assay [3] (at 50.0 µM), 96.2% (active); in assay [4] (setting [7]) it was -7%; in assay [4] (setting [8]) it was 24%; in assay [4] (at 50.0 µM), 91% (active). Further, the growth inhibition in assay [5] (setting [7]) was -22%; in assay [5] (setting [8]) it was 76% (active); in assay [5] (at 50.0 µM) it was 97.7% (active); in assay [6] (setting [7]) it was -17%; in assay [6] (setting [8]), 61%; in assay [6] (at 50.0 µM), 98.7% (active).
With `CCOC(=O)C(C(=O)OCC)C1(c2ccccc2)OC(=O)c2ccccc21` (stereo not given), the growth inhibition in assay [1] (setting [7]) is 0%; in assay [1] (setting [8]) it was 13%; in assay [1] (at 50.0 µM) it was 0.55%; in assay [2] (setting [7]), 13%; in assay [2] (setting [8]) it was 27%; in assay [2] (at 50.0 µM), 5.3%. Further, the growth inhibition was -1% in assay [3] (setting [7]); 21% in assay [3] (setting [8]); 52.9% in assay [3] (at 50.0 µM); -1% in assay [4] (setting [7]); 17% in assay [4] (setting [8]); 19.1% in assay [4] (at 50.0 µM). Also, the growth inhibition in assay [5] (setting [7]) is -7%; in assay [5] (setting [8]) it was -6%; in assay [5] (at 50.0 µM), 8.8%; in assay [6] (setting [7]), -4%; in assay [6] (setting [8]), 5%; in assay [6] (at 50.0 µM), -8.55%.
As for `COc1ccccc1/C=C\C(=O)c1ccccc1`, the growth inhibition was 2% in assay [1] (setting [7]); 89% (active) in assay [1] (setting [8]); 98.7% (active) in assay [1] (at 50.0 µM); 1% in assay [2] (setting [7]); 98% (active) in assay [2] (setting [8]); 99.4% (active) in assay [2] (at 50.0 µM). In addition, the growth inhibition was 2% in assay [3] (setting [7]); 95% (active) in assay [3] (setting [8]); 99.2% (active) in assay [3] (at 50.0 µM); -4% in assay [4] (setting [7]); 57% in assay [4] (setting [8]); 89.8% (active) in assay [4] (at 50.0 µM). The growth inhibition in assay [5] (setting [7]) is 5%; in assay [5] (setting [8]) it was 98% (active); in assay [5] (at 50.0 µM), 98.8% (active); in assay [6] (setting [7]), 2%; in assay [6] (setting [8]) it was 98% (active); in assay [6] (at 50.0 µM), 98.8% (active).
As for `COc1ccc(/C=N/Nc2ccccc2)cc1`, the growth inhibition was 7% in assay [1] (setting [7]); 97% (active) in assay [1] (setting [8]); 98.5% (active) in assay [1] (at 50.0 µM); -12% in assay [2] (setting [7]); 85% (active) in assay [2] (setting [8]); 99% (active) in assay [2] (at 50.0 µM). Besides, the growth inhibition was -6% in assay [3] (setting [7]); 97% (active) in assay [3] (setting [8]); 98.9% (active) in assay [3] (at 50.0 µM); -9% in assay [4] (setting [7]); 93% (active) in assay [4] (setting [8]); 98.7% (active) in assay [4] (at 50.0 µM). The growth inhibition is -17% in assay [5] (setting [7]); 97% (active) in assay [5] (setting [8]); 99% (active) in assay [5] (at 50.0 µM); 8% in assay [6] (setting [7]); 96% (active) in assay [6] (setting [8]); 98.4% (active) in assay [6] (at 50.0 µM).
Consider `C1C2OC2C2C1C1CC2C2OC12` (stereo not given), for which the growth inhibition in assay [1] (setting [7]) was 1%; in assay [1] (setting [8]), -3%; in assay [1] (at 50.0 µM) it was 7.9%; in assay [2] (setting [7]), 0%; in assay [2] (setting [8]) it was -4%; in assay [2] (at 50.0 µM), -12.8%. Moreover, the growth inhibition in assay [3] (setting [7]) is -3%; in assay [3] (setting [8]), -15%; in assay [3] (at 50.0 µM) it was -2.55%; in assay [4] (setting [7]) it was 2%; in assay [4] (setting [8]), 2%; in assay [4] (at 50.0 µM) it was 19.4%. Also, the growth inhibition was 1% in assay [5] (setting [7]); 1% in assay [5] (setting [8]); -12.9% in assay [5] (at 50.0 µM); 1% in assay [6] (setting [7]); -1% in assay [6] (setting [8]); -0.1% in assay [6] (at 50.0 µM).
On to `O=[N+]([O-])c1ccc(Cl)cc1C=NC12CC3CC(CC(C3)C1)C2`, for which the growth inhibition in assay [1] (setting [7]) was 15%; in assay [1] (setting [8]), 16%; in assay [1] (at 50.0 µM) it was 80.8% (active); in assay [2] (setting [7]), 12%; in assay [2] (setting [8]) it was 13%; in assay [2] (at 50.0 µM) it was 69%. Moreover, the growth inhibition in assay [3] (setting [7]) was 16%; in assay [3] (setting [8]) it was 23%; in assay [3] (at 50.0 µM) it was 22.4%; in assay [4] (setting [7]), 3%; in assay [4] (setting [8]) it was 14%; in assay [4] (at 50.0 µM), 8.55%. Also, the growth inhibition in assay [5] (setting [7]) is 4%; in assay [5] (setting [8]) it was 9%; in assay [5] (at 50.0 µM) it was 4.2%; in assay [6] (setting [7]), 13%; in assay [6] (setting [8]), 15%; in assay [6] (at 50.0 µM), 54.6%.
In the case of `COc1cc(NS(C)(=O)=O)ccc1Nc1c2ccccc2nc2ccccc12`, the growth inhibition in assay [1] (setting [7]) is 67%; in assay [1] (setting [8]), 85% (active); in assay [1] (at 50.0 µM) it was 83.5% (active); in assay [2] (setting [7]), -5%; in assay [2] (setting [8]) it was 57%; in assay [2] (at 50.0 µM), 42.5%. The growth inhibition is 9% in assay [3] (setting [7]); 44% in assay [3] (setting [8]); 37.2% in assay [3] (at 50.0 µM); 15% in assay [4] (setting [7]); 32% in assay [4] (setting [8]); 20.8% in assay [4] (at 50.0 µM). The growth inhibition is 14% in assay [5] (setting [7]); 24% in assay [5] (setting [8]); 11.1% in assay [5] (at 50.0 µM); 9% in assay [6] (setting [7]); 38% in assay [6] (setting [8]); 32.9% in assay [6] (at 50.0 µM).
For `Cc1cccc(Nc2c3c(nc4ccccc24)CCCCC3)c1`, the growth inhibition was 0% in assay [1] (setting [7]); 89% (active) in assay [1] (setting [8]); 90% (active) in assay [1] (at 50.0 µM); -2% in assay [2] (setting [7]); 79% (active) in assay [2] (setting [8]); 28.1% in assay [2] (at 50.0 µM). The growth inhibition in assay [3] (setting [7]) is -2%; in assay [3] (setting [8]) it was 85% (active); in assay [3] (at 50.0 µM), 86.8% (active); in assay [4] (setting [7]), -3%; in assay [4] (setting [8]), 53%; in assay [4] (at 50.0 µM) it was 66.9%. Besides, the growth inhibition was -1% in assay [5] (setting [7]); 92% (active) in assay [5] (setting [8]); 27.1% in assay [5] (at 50.0 µM); -5% in assay [6] (setting [7]); 83% (active) in assay [6] (setting [8]); 93.2% (active) in assay [6] (at 50.0 µM).
Take `O=C1C(=O)N(C(=O)c2ccc(Cl)c(Cl)c2)c2ccc(Cl)cc21`: the growth inhibition was -6% in assay [1] (setting [7]); -4% in assay [1] (setting [8]); 13.6% in assay [1] (at 50.0 µM); -9% in assay [2] (setting [7]); 2% in assay [2] (setting [8]); 24.4% in assay [2] (at 50.0 µM). Besides, the growth inhibition in assay [3] (setting [7]) was -7%; in assay [3] (setting [8]), 6%; in assay [3] (at 50.0 µM), 35.2%; in assay [4] (setting [7]) it was -9%; in assay [4] (setting [8]), -20%; in assay [4] (at 50.0 µM) it was 10.8%. In addition, the growth inhibition in assay [5] (setting [7]) is -6%; in assay [5] (setting [8]), 56%; in assay [5] (at 50.0 µM), 91.6% (active); in assay [6] (setting [7]), -8%; in assay [6] (setting [8]) it was 12%; in assay [6] (at 50.0 µM), 64%.
